Where “and” joins values, the source holds several entries; their conditions need not be identical. Equal entries are not always repeated. Results filed as inconclusive are left out. Calls of active or inactive are those of the source. How the source made its calls: active means hit-call score of the fitted dose curve at least 0.9, where 1 is the maximum; inconclusive means response in the unintended direction; inactive means score below 0.9.
Test: CCTE_Shafer_MEA_dev_bursting_electrodes_number: CCTE's Neural Network Formation Assay for Number of Bursting Electrodes, Shafer Lab (AID 2284043)
Description: CCTE_Shafer_MEA_dev assay is conducted using Axion Biosystems 48 well microelectrode array (MEA) plates and Maestro recording system. Each well of the MEA plate contains a grid of 16 microelectrodes embedded in the culture surface. Electrically active cells, such as neurons, can be cultured over the electrodes, and electrical activity in these cells can be recorded extracellularly. The spontaneous firing of neurons is captured from each electrode on a microsecond timescale providing both temporally and spatially precise data. […] The CCTE_Shafer_MEA_dev assay uses primary cultures of rat cortical neurons. Recordings are made on days post-plating 5, 7, 9 and 12. As these cultures mature over time, neural networks develop functional activity and form cohesive networks in which electrical activity can be highly coordinated. CCTE_Shafer_MEA_dev_bursting_electrodes_number is 1 of 19 assay components of the CCTE_Shafer_MEA_dev assay. It measures the number of electrodes in a well with a burst rate of at least 1 burst (temporally-clustered group of action potential firing) every 2 minutes during a recording in a microelectrode array (MEA) using Axion Biosystems Maestro 768 channel amplifier with the AxIS adaptive spike detector. To collapse across multiple recordings made on days post-plating 5, 7, 9 and 12, the trapezoidal area-under-the-curve of the component is calculated.Data from the assay component CCTE_Shafer_MEA_dev_bursting_electrodes_number was analyzed into 1 assay endpoint. This assay endpoint, CCTE_Shafer_MEA_dev_bursting_electrodes_number, was analyzed in the negative analysis fitting direction relative to DMSO as the negative control and baseline of activity. Using a type of functional reporter, gain or loss-of-signal activity can be used to understand electrical activity.
On the day prior to culture, each well was coated thoroughly with 150 uL of 0.05% polyethyleneimine (PEI, Sigma Cat P3143) in 50 mM HEPES (Sigma Cat H7523) at a pH of 8. The plate was incubated at 37C for one hour. PEI was rinsed out with 500 uL of sterile water three times. Plates were stored at 4C until the day of culture. This culture was plated at a seeding density of 1.5 x 10^5 cells/well on a 48-well MEA plate, prepared as described above. Cells were administered via a 25 uL media/laminin ([…]; Sigma Cat L2020-1MG) drop directly onto the microelectrode array, as adding the cells with the laminin results in better attachment than pre-coating with laminin. After 2 hours, an additional 475 uL of cortical media was added and the cells returned to the incubator. Exposure starts at day 0 of plating and is continued over twelve days of network development until the experiment is terminated. Cells are fed with fresh medium on DIV 5 and 9, following the recordings on those days. The entire volume of media in the well is exchanged and any vehicle or compound treatment is renewed. Complete details are found in OP-NHEERL/ISTD/SBB/TJS/2015-03-r0 (available on request, email shafer.tim@epa.gov). Measurement of the electrical activity is non-invasive, and recordings can be made from the same plate over multiple different days of the culture. In cortical neurons, this allows for the measurement of extracellular action potentials over the period during which networks form in the MEA plate.

SMILES | outcome | AC50
OCC(F)(F)OC(F)(F)C(F)(F)OC(F)(F)C(F)(F)OC(F)(F)F | inactive | 
CCOc1ccc(C(C)(C)COCc2cccc(Oc3ccccc3)c2)cc1 |  | 8.06 µM (active)
O=C(O)C(F)(OC(F)(F)C(F)(F)C(F)(F)F)C(F)(F)F (stereo not given) | inactive | 
O=P1(N(CCCl)CCCl)NCCCO1 (stereo not given) | inactive | 
ClC1=C(Cl)C2(Cl)C3C(Cl)C(Cl)CC3C1(Cl)C2(Cl)Cl (stereo not given) |  | 7.54 µM (active)
O=S(=O)(c1ccc(O)cc1)c1ccc(O)cc1 | inactive | 
CCCCC(CC)COP(=O)(Oc1ccccc1)Oc1ccccc1 (stereo not given) | inactive | 
C=CC(=O)OCC(F)(F)C(F)F |  | 4.87 µM (active)
c1ccc(OP(Oc2ccccc2)Oc2ccccc2)cc1 | inactive | 
CCOP(=S)(OCC)SCSCC |  | 76.1 µM (active) and 23.1 µM (active)
CC(C)(C)c1ccccc1OP(=O)(Oc1ccccc1)Oc1ccccc1 |  | 16.4 µM (active) and 26.8 µM (active)
CCCCC(CC)COC(=O)c1c(Br)c(Br)c(Br)c(Br)c1C(=O)OCC(CC)CCCC (stereo not given) | inactive | 
c1cc2c3c(cccc3c1)CC2 | inactive | 
O=P(Oc1ccccc1)(Oc1ccccc1)Oc1ccccc1 | inactive | 
O=C(O)C(F)(F)OC(F)(F)C(F)(F)OC(F)(F)C(=O)O | inactive | 
CO/N=C(/C(=O)OC)c1ccccc1COc1ccccc1C |  | 0.857 µM (active)
O=C(O)C(F)(F)C(F)(F)C(=O)O | inactive | 
CC(O)C(F)(F)C(F)(F)F (stereo not given) | inactive | 
OCC(F)(F)OC(F)(F)C(F)(F)OC(F)(F)CO | inactive | 
OCC(F)(F)OC(F)(F)C(F)(F)OC(F)(F)C(F)(F)OC(F)(F)CO | inactive | 
